Source: PubChem
VP16 counter = VP16 counterscreen qHTS for inhibitors of ROR gamma transcriptional activity. Drosophila S2 Gal4-VP16 UAS-luciferase, luminescence, 20 h. Potency, µM (series often up to 53.6 µM), without a hit: at the highest dose activity, negative = inhibition, hits mostly inhibitors. 310,000 compounds, 3.5% hits;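 note: Gal4-VP16 expression switched on by copper sulfate through the metallothionein promoter; nearly all actives have a fitted effect of over 50% in size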
Sfp PPTase inh = qHTS Assay for Inhibitors of Bacillus subtilis Sfp phosphopantetheinyl transferase (PPTase) | Biochemical Sfp PPTase activity, qHTS | AID 1490, 2009 | 310,000 compounds, 3.5% hits | 4'-phosphopantetheinyl transferase ffp (Bacillus subtilis), Q9F4F7 | Potency, µM, for the others: largest response in the series, negative = inhibition, actives largely listed as inhibitors;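 note: the enzyme is Sfp with the accession as filed and its product quenches rhodamine fluorescence; 0% = enzyme reaction without inhibitor and -100% = no enzyme wells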
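Reaction rates are the 30-min fluorescence difference (ex 525, em 598 nm) in wells containing 15 nM Sfp, 5 uM rhodamine-CoA and 12.5 uM BHQ-2-YbbR at pH 7.6 with 10 mM MgCl2.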
PLK1 PBD block = qHTS for Inhibitors of PLK1-PDB (polo-like kinase 1 - polo-box domain): Primary Screen; Plk1 PBD binding of FITC phosphopeptide, fluorescence polarization; Potency, µM, for the others: max response, negative = inhibition, actives largely listed as inhibitors; 360,000 compounds, 2.8% hits; AID 720504, 2013; note: series mostly up to about 57 µM; nearly all actives have a fitted effect of over 65% in size
Target sequence (P53350 whole entry, looked up, the tested form may be a part): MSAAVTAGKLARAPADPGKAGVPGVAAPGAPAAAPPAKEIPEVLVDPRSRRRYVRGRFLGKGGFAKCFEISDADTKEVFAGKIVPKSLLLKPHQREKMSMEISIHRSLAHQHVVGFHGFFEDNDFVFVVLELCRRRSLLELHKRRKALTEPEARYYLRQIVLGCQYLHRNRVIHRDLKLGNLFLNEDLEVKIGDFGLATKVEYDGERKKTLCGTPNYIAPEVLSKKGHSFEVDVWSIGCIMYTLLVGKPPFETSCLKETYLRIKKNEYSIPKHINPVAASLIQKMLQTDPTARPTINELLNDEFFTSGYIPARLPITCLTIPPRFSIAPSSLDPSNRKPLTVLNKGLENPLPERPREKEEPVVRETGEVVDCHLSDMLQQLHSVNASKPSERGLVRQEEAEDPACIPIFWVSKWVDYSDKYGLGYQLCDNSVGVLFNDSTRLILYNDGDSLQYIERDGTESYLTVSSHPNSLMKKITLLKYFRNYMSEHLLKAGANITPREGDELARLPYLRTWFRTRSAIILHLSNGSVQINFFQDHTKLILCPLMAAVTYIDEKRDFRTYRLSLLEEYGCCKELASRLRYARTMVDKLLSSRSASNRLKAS
ALDH1A1 inh = qHTS Assay for Inhibitors of Aldehyde Dehydrogenase 1 (ALDH1A1) | Aldehyde dehydrogenase 1A1 (Homo sapiens), P00352 | AID 1030, 2008 | 220,000 compounds, 7.3% hits | Purified ALDH1A1, NADH fluorescence, propionaldehyde substrate | Potency, µM (doses to about 75.3 µM), for the others: at the top dose activity, negative = inhibition, actives largely listed as inhibitors; active = well fitted inhibition curve with a large enough effect, not every such curve was filed as active; inconclusive = small, poorly fitted or top-dose-only effect, or another doubt; inactive = no such curve, though single readings can be large or run the other way;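 note: plate controls were no enzyme wells and a reference inhibitor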
RORg inh = qHTS for inhibitors of ROR gamma transcriptional activity; Nuclear receptor ROR-gamma (Mus musculus), P51450; Potency, µM (top dose mostly 53.6 µM), for the others: at the top dose activity change, negative = inhibition, hits mostly inhibitors; AID 2551, 2010; 310,000 compounds, 5.4% hits; Drosophila S2 Gal4-RORgamma UAS-luciferase reporter, 20 h; note: nearly all actives have a fitted effect of over 60% in size
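ROR gamma transcriptional activity was tracked as Gal4-UAS luciferase output in stably transfected Drosophila Schneider cells, with compound added 1 hr before 700 uM copper sulfate induction and a 20 hr ambient-temperature incubation.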
The depositor's hits bear a star; ? = inconclusive; nt = no result given; [ ] = another dose, or the depositor's remark. Most compounds without a hit are left out; they make up all but 12% or so of the library. Unless noted, calls come from the whole dose curve; as a rule, active = well fitted curve in the direction sought with a large enough effect; inconclusive = small, poorly fitted or top-dose-only effect, or another doubt; inactive = no such curve, though single readings can be large; an effect the other way counts as inactive or inconclusive. Unless noted, % is set by controls: 0 for no effect and ±100 for the full control effect; potency is the fitted concentration of half-maximal effect.

SMILES	VP16 counter	Sfp PPTase inh	PLK1 PBD block	ALDH1A1 inh	RORg inh
Cc1cccn2c(=O)c3cc(C#N)c(=NC(=O)c4ccccc4)n(Cc4ccco4)c3nc12	nt	nt	-28%	?	nt
CCc1nc2ccc(C(=O)N3CCN(C(=O)c4ccco4)CC3)cn2c1N(CCC(C)C)CCN(C)C	nt	nt	-17%	nt	nt
O/N=C/c1ccccc1Oc1ccc(Cl)cc1	-1%	-3%	8.4µM*	3%	4%
Cc1nc(C(F)(F)F)ccc1C(=O)N1CCC1(C)C(=O)NCc1ccc(Cl)cc1 (centres undefined)	nt	nt	-9%	nt	nt
CC[C@]12c3[nH]c4cc(-c5ccco5)ccc4c3CCN1C(=O)[C@@H](CC(=O)NC/C=C(\C)CCC=C(C)C)C[C@@H]2C(=O)N1CCN(C(=O)C2CC2)CC1	nt	nt	-11%	nt	nt
CC(C)CC1C(=O)N(Cc2cn(CC3CCCCC3)nn2)CCS(=O)(=O)N1Cc1ccc(-c2ccc(F)nc2)cc1 (centres undefined)	nt	nt	-5%	nt	nt
CC[n+]1c(/C=C(\C)OC)sc2ccccc21	-24%	-11%	7%	3%	-26%
COc1ccc(C(=O)Nc2ccc(S(=O)(=O)N3CCOCC3)cc2)cc1OC	0%	21%	3%	0%	-4%
O=[N+]([O-])c1ccc(Sc2nnnn2-c2ccccc2)c(Cl)c1	4%	-11%	-18%	3.5µM*	?
Cc1[nH]c(C)c(S(=O)(=O)Nc2cccc(Cl)c2C)c1C(=O)N1CCCCC1	-3%	17%	30µM*	nt	-1%
COC(=O)Cc1[nH]n(-c2nc3ccccc3s2)c(=O)c1C(C)=Nc1ccc(Cl)cc1	-20%	79µM*	-2%	nt	11µM*
O=C(O)[C@H](Cc1ccccc1)NC(=O)N1CCOCC1	0%	9%	-2%	13%	5µM*
Cc1cc(=O)[nH]c2c(C)cc(S(=O)(=O)N3CCCCC3)cc12	19%	8%	-8%	nt	5.6µM*
CN(CC(=O)Nc1ccccc1C(=O)Nc1ccccc1)C1CCCCC1	nt	nt	6%	nt	nt
O=S1(=O)C[C@@H](N2CCC(Cc3ccccc3)CC2)[C@H](COCc2ccccc2)N1	nt	nt	1%	nt	nt
COc1ncc2ncc(=O)n(C)c2n1	3%	3%	nt	-8%	-24%
CN(CC(=O)Nc1ccccc1Br)C(=O)c1ccccc1-c1nc2ccccc2s1	-25%	-2%	-9%	nt	-20%
Cc1ccc(S(=O)(=O)N2[C@H](CC(=O)Oc3ccccc3)OC[C@@H]2C(C)C)cc1	nt	nt	5%	nt	nt
O=C(CN1CCCC1)Nc1c2c(nc3ccccc13)N(Cc1ccccc1)CC2	-1%	14µM*	-9%	?	-3%
CCOC(=O)c1sc(Nc2nc3c(OC)cccc3s2)cc1C	?	?	-1%	?	?
O=C(Nc1ccccc1-c1ccccc1)C1CCC1	10%	6%	-19%	3.2µM*	23%
CCn1c(CCNC(=O)c2cccs2)nnc1SCC(=O)Nc1nc(-c2ccccc2)cs1	29%	11%	-5%	2%	?
O=C(C[n+]1ccccc1)N/N=C/c1ccc(Cl)c(Cl)c1	0%	1%	-10%	nt	-12%
COc1ccc(CC(=O)Nc2cc(NC(=O)Cc3ccc(OC)c(OC)c3)cc(C(=O)O)c2)cc1OC	5%	22%	-11%	4%	-5%
COc1cccc2sc(NN)nc12	22µM*	50µM*	-16%	1%	13µM*
SMILES	VP16 counter	Sfp PPTase inh	PLK1 PBD block	ALDH1A1 inh	RORg inh
O=S(=O)(c1ccc(Br)s1)N1CCN(c2ccccc2)CC1	-12%	-6%	-8%	11%	13%
C=CCNC(=S)NNC(=O)COc1cccc(Cl)c1	8.9µM*	10%	-27%	?	1.3µM*
COc1ccc(C(O)c2nc3ccccc3n2C(C)C)cc1 (centres undefined)	-7%	7%	24µM*	nt	-41%
COc1ccc(OC)c(C2=Nn3c(nnc3-c3ccco3)SC2)c1	1%	50µM*	-3%	-5%	-32%
C=CCn1c(=O)/c(=C/c2ccc(Cl)cc2)s/c1=C(\C#N)c1nnc2n1CCCCC2	nt	nt	-4%	nt	nt
Cc1cccc(OCc2nnc(SCC(=O)N3c4ccccc4CCc4ccccc43)o2)c1	7%	6%	-6%	nt	4%
O=C(O)c1ccccc1SCc1cn2cc(Br)ccc2n1	-12%[10 µM]	-13%	-11%	18%	-7%
CCN(CC)S(=O)(=O)c1ccc(N2CCOCC2)c(NS(=O)(=O)c2ccc(C)c(C)c2)c1	-15%	14%	-13%	0.89µM*	30%
CCS(=O)(=O)N1CCN(c2ccccc2F)CC1	7%	8%	-15%	1%	19%
COc1ccc(CCNC(=O)CSc2cccc3cccnc23)cc1OC	0%	2%	?	8%	1µM*
CC[C@H](CN(C)C)C(=O)c1ccco1	nt	nt	nt	-3%[13.5 µM]	nt
S=c1[nH]nc(CSCCOc2ccccc2)o1	-12%	-24%	-14%	20µM*	?
COc1cc2c3c(c1)C(C)=CC(C)(C)N3C(=O)C2=O	-15%	10%	-9%	3.5µM*	-6%
NC(=O)SCC(=O)Nc1ccccc1C(=O)O	-2%	18µM*	-13%	-1%	-3%
Cc1cc2nc(-c3ccccc3)c(Cc3cccc(Cl)c3)n2c(C)c1Br	nt	nt	-18%	nt	nt
Cc1ccc(C(=O)OCC(=O)NCc2ccco2)s1	1%	45µM*	-24%	-12%	-10%
CC(=O)c1cccc(NC(=O)Nc2ccc(C(=O)N3CCCC3)cc2)c1	?	5%	-7%	14µM*	?
CC1CCN(C(=O)c2ccc(S(=O)(=O)Cc3cccc(F)c3)c([N+](=O)[O-])c2)CC1	-9%	-2%	?	25µM*	-8%
CCN(C(=O)COC(=O)CCCOc1ccc(Cl)cc1C)c1c(N)n(Cc2ccccc2)c(=O)[nH]c1=O	nt	nt	-8%	nt	nt
O=Cc1ccc(OC(=O)c2cc(Cl)nc3ccccc23)cc1	-8%	-6%	?	14µM*	-28%
CC(C)(C)NC(=O)c1nn2c(C(F)(F)F)cc(-c3ccccc3)nc2c1Br	2%	-2%	-1%	nt	-3%
Cc1noc(C)c1C(=O)N1CCC1(C)C(=O)NS(=O)(=O)c1cccs1 (centres undefined)	nt	nt	-1%	nt	nt
Cc1c(Cl)cccc1-c1ccc(C(=O)N2CCN(c3ccc([N+](=O)[O-])cc3)CC2)o1	-19%	1%	-3%	?	?
Cc1ccc(-c2ccc(/C=N/NC(=O)CN3CCCC3)o2)cc1Cl	-19%	-6%	-1%	?	11µM*
Cc1ccc(C)n1-c1sc2c(c1C(=O)O)CCCC2	?	-17%	17µM*	28µM*	-4%
